These results are taken from PubChem BioAssay (NCI).

Compounds without any hit were thinned out: in the full panel of roughly 83,000, 20% have a hit.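 Values shown are percent growth following 48 h exposure of cells in 96-well plates to a single concentration of compound; below 10 was considered active.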 Unmarked numbers belong to inactive results. Calls of active or inactive are those of the source.

The subject of this experiment is UACC-257 melanoma. Kind of experiment: NCI-60 one-dose screen, 48 h (100 = growth as untreated, 0 = no growth, -100 = all killed). Conditions: 10 µM unless noted.
Regarding `COc1cc2[nH]c(C(=O)c3cc(OC)c(OC)c(OC)c3)c(N)c2cc1C#CC1CC1`, the growth was 67.9%.
Turning to `COc1cc2c(cc1OC)C(=O)/C(=C/c1cc(-c3ccc4c(c3)OCO4)n[nH]1)C2`, the growth was 77.1%.
The result for `NS(=O)(=O)c1ccc(CCNC(=O)/C=C/c2ccc(Cl)cc2)cc1` reads 104%.
With `C/C(=N/NC(N)=S)C(=O)O` the figure was 61.1%.
The result for `Cc1ccc(-c2ccc(Nc3ccccc3)nn2)cc1S(N)(=O)=O` reads 96.4%; that for `COc1cc(-c2cc(-c3nc4ccc(F)cc4[nH]3)[nH]n2)cc(OC)c1OC`, 29.6%.
On to `COc1cccc(NC(=O)c2sc3nc4c(cc3c2N)C(=O)CCC4)c1`, for which the growth was 66.5%.
On to `NC1(N)C=CC2=C(C=C1)C1(N)C3=C(C=CC(N)(N)C=C3)N2C2(N)C3=C(C=CC(N)(N)C=C3)N1C1=C2C=CC(N)(N)C=C1`, for which the growth was 89.7%.
Turning to `COc1ccc(-c2nc3ccccn3c2-c2nc3ccc(Cl)cc3[nH]2)cc1`, the growth was 94.2%.
With `O=c1c(CNc2ccc(S(=O)(=O)Nc3nccs3)cc2)coc2ccccc12`, the growth is 106%.
The result for `CN1CCN(c2nc(-c3cccc4ccccc34)nc3sc4c(c23)CCCCCC4)CC1` reads 94.4%; that for `COc1ccc2nc(-c3cc(-c4cc(OC)c(OC)c(OC)c4)n[nH]3)[nH]c2c1`, -13.4% (active); that for `C/C(=N\Nc1cc(C)c2ccccc2n1)c1ccccn1`, -62.1% (active).
In the case of `O=c1c(CNc2ccc(S(=O)(=O)Nc3ncccn3)cc2)coc2ccccc12`, the growth was 108%.
